An excerpt weighted towards active compounds, which were near 2.2% of everything screened.
Nrf2 activator: qHTS of Nrf2 Activators | AREc32 ARE-luciferase reporter (MCF7-derived line), luminescence, 24 h | Potency, µM (top dose mostly 46.1 µM), for inactives: at the top dose activation, usual class: activators | 410,000 compounds, 0.31% hits | AID 624171, 2012; also: potency is read from the fitted curve at half-maximal effect; % of control where 0% means no effect; nearly all actives have a fitted effect of over 65% in size
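AREc32 cells carrying an ARE-driven firefly luciferase reporter were seeded at 1000 cells/well in OPTI-MEM with 5% FBS, then exposed to compound for 24 hr at 37 deg C. Luminescence was read with Steady-Glo after 30 min at RT.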
Nrf2 block: Nrf2 qHTS screen for inhibitors; AID 504444, 2011; 360,000 compounds, 2.1% hits; A549 ARE-Fluc reporter, luciferase luminescence, 18-24 h; Potency, µM (series often up to 46 µM), for inactives: at the highest dose activity change, negative = inhibition, most hits filed as inhibitors; also: potency is read from the fitted curve at half-maximal effect; % is scaled to controls: 0 for no effect and ±100 for the full control effect; nearly all actives have a fitted effect of over 60% in size
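Quantitative HTS in A549 cells stably bearing an antioxidant response element-firefly luciferase construct. Inhibition of Nrf2-driven transcription was scored by luminescence after 18-24 h of compound exposure at 37 °C.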
A549 tox-1: Nrf2 qHTS screen for inhibitors: counterscreen for cytotoxicity. A549 ARE-Fluc cells, CellTiter-Fluor viability, 18-24 h. Potency, µM (doses to about 46 µM), for the others: top-dose activity change, negative = cytotoxicity, usual class: inhibitors. 390,000 compounds, 0.16% hits. AID 504648, 2011; also: potency is read from the fitted curve at half-maximal effect; % is scaled to controls: 0 for no effect and ±100 for the full control effect
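A549 ARE-Fluc cells in 5% FBS OPTI-MEM, 5000 cells/well, rested 2 h then exposed to compounds in concentration-response for 18-24 h at 37 °C. Viability by CellTiter-Fluor fluorescence (Ex 405/Em 525) after 30 min; luciferase luminescence (BugLite, 15 min, RT) read afterwards.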
miR-21 reporter: qHTS Assay for Modulators of miRNAs and/orActivators of miR-21 | HeLa miR-21 FLuc reporter, luciferase, 48 h | Potency, µM (doses to about 38.3 µM), for the others: at the highest dose activity change, positive = activation, actives largely listed as activators | 340,000 tested, under 10 active;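 also: % of control where 0% means no effect; miR-21 action dims this reporter so a rising signal means less miR-21 action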
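HeLa cells stably expressing CMV-driven firefly luciferase with a downstream miR-21 binding sequence, endogenously expressing miR-21, were treated with titrations (up to about 40uM final) for 48 hours at 37 degree Celsius. Luciferase luminescence was read after lysis.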
B2AR arrestin: qHTS assay of beta-arrestin-biased ligands of beta2-adrenergic receptor; Potency, µM (highest dose often 46.1 µM), inactives show top-dose activation, usual class: activators; beta-arrestin recruitment to beta2AR, cell-based reporter; 330,000 compounds, 0.02% hits; Beta-2 adrenergic receptor (Homo sapiens), P07550; AID 492947, 2010;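 also: potency is read from the fitted curve at half-maximal effect; 0% = DMSO controls and full agonism = EC100 isoproterenol or metaproterenol; nearly all actives have a fitted effect of over 65% in size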
FLuc enzyme inh: Nrf2 qHTS screen for inhibitors: Purified Fluc Biochemical Counterscreen for Hit Validation; shares compounds with Nrf2 block; purified firefly luciferase, luminescence inhibition; Potency, µM (top dose mostly 57.5 µM), for inactives: at the highest dose activity change, negative = inhibition, actives largely listed as inhibitors; 1,400 compounds, 4% hits; also: potency is read from the fitted curve at half-maximal effect; % is scaled to controls: 0 for no effect and ±100 for the full control effect; nearly all actives have a fitted effect of over 65% in size
Target sequence (P08659 whole entry, looked up): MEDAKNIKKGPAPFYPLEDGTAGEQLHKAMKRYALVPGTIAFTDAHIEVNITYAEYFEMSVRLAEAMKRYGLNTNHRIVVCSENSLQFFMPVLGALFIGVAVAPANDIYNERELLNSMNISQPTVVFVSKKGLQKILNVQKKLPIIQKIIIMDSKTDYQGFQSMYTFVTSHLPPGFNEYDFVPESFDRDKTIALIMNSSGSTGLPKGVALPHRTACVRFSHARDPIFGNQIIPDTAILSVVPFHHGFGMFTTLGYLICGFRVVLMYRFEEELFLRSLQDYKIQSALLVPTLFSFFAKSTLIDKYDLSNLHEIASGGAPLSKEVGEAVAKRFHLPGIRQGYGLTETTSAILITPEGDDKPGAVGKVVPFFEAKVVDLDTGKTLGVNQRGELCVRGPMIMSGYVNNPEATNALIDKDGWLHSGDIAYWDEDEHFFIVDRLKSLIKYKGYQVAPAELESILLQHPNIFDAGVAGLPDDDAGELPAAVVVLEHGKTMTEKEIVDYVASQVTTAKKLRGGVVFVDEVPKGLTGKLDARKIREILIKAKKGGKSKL
A549 tox-2: Nrf2 qHTS screen for inhibitors: A549 ARE-Fluc Cytotoxicity Counterscreen for Hit Validation | A549 ARE-Fluc cells, cytotoxicity counterscreen | Potency, µM (series often up to 46.1 µM), for the others: at the top dose activity change, negative = cytotoxicity, usual class: inhibitors | 1,400 compounds, 2% hits | AID 720523, 2013 | shares compounds with Nrf2 block;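 also: potency is read from the fitted curve at half-maximal effect; cells exposed to compounds for 18 to 24 hours; % is scaled to controls: 0 for no effect and ±100 for the full control effect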
ARE-Fluc inh: Nrf2 qHTS screen for inhibitors: Nrf2 A549 ARE-Fluc Confirmation Assay for Hit Validation | A549 ARE-firefly luciferase reporter, luminescence | Potency, µM (titrated, usually from 46.1 µM), without a hit: at the top dose activity change, negative = inhibition, hits mostly inhibitors | shares compounds with Nrf2 block | AID 720524, 2013 | 1,400 compounds, 74% hits; also: potency is read from the fitted curve at half-maximal effect; % is scaled to controls: 0 for no effect and ±100 for the full control effect; nearly all actives have a fitted effect of over 65% in size
Numbers without * were called inactive; ? = inconclusive; / = no result shown; [ ] = another dose, or the depositor's remark. Calls follow the shape of the dose curve; as a rule, active = well fitted curve in the direction sought with a large enough effect; inconclusive = small, poorly fitted or top-dose-only effect, or another doubt; inactive = no such curve, though single readings can be large; an effect the other way counts as inactive or inconclusive.

SMILES	Nrf2 activator	Nrf2 block	A549 tox-1	miR-21 reporter	B2AR arrestin	FLuc enzyme inh	A549 tox-2	ARE-Fluc inh
O=C(N/N=C(\c1ccccc1)c1ccccn1)c1ccccc1Cl	?	?	-29.2%	7.0%	-0.8%	/	/	/
COc1ccc(NC(C)C(=O)Nc2cccc(S(=O)(=O)N3CCOCC3)c2)cc1OC (centres undefined)	0.3%	6.51µM*	?	/	0.0%	-8.2%	-13.0%	6.51µM*
COc1ccc(Cn2c(C(=O)O)c(CNCc3ccc(C)o3)c3ccc(OC)cc32)cc1	9.1%	-22.0%	?	-1.9%	/	/	/	/
O=C(Nc1cccc(-c2nn3c(=O)cc(N4CCNCC4)nc3s2)c1)c1ccncc1	/	1.4%	-5.1%	/	/	/	/	/
O=S1(=O)N=C(Oc2ccc(-c3ccccc3)cc2)c2ccccc21	/	15.8%	5.9%	/	/	/	/	/
Cc1ccc2oc(-c3cc(NC(=O)c4ccc5c(c4)OCCO5)cc(C)c3O)nc2c1	0.3%	-6.7%	-1.3%	-5.1%	/	/	/	/
Cc1c(C(=O)NCc2ccccc2Cl)sc2nc3n(c(=O)c12)CCCCC3	5.0%	4.61µM*	-12.8%	-9.9%	/	-26.2%	-0.6%	-11.5%
CCOc1ccc(-c2nc(CSCC(=O)N3CCN(c4ccc(F)cc4)CC3)c(C)o2)cc1	0.3%	/	-2.4%	?	/	/	/	/
S=C(NCCc1ccccc1)Nc1cccc2cnccc12	3.0%	3.66µM*	-24.0%	16.2%	-0.1%	0.0426µM*	-15.9%	2.59µM*
Cc1ccc2nc(SC(Cc3cc(Cl)ccc3Cl)C(=O)O)[nH]c2c1 (centres undefined)	0.1%	/	5.5%	-5.9%	/	/	/	/
CCc1ccc2ncc3c(-c4ccc(F)cc4)nn(CC(=O)NC4CCCCC4)c3c2c1	-0.7%	1.64µM*	0.0%	-1.5%	/	-0.3%	-2.3%	?
COc1ccc(CC(=O)Nc2cccc(S(=O)(=O)N3CCCCCC3)c2)cc1OC	2.3%	1.84µM*	?	19.2%	-0.8%	-2.5%	-21.5%	4.11µM*
CCOC(=O)N1CCC(Nc2ncnc3c2cnn3-c2ccc(C)cc2C)CC1	0.7%	8.2µM*	-16.4%	24.2%	0.2%	0.7%	-1.7%	13µM*
CN(C)CCNC(=O)c1cc2c(s1)-c1ccc(Cl)cc1SC2	-3.0%	5.8µM*	4.0%	?	-0.4%	-1.4%	?	0.013µM*
COC(=O)c1scc(-c2ccc(C)cc2)c1S(=O)(=O)N1CCN(c2ccccc2F)CC1	-0.9%	?	20.6%	0.6%	/	/	/	/
CCOC(=O)C1CCN(c2ncnc3c2cnn3-c2ccccc2)CC1	-0.4%	-10.7%	-4.2%	1.7%	-0.1%	/	/	/
COc1ccc(CC(=O)Nc2cccc(SC)c2)cc1OC	-0.5%	2.91µM*	-25.3%	18.0%	-0.1%	-1.1%	-2.6%	8.2µM*
O=C(NCc1cccnc1)/C(=C\c1ccc(-c2ccc(Br)cc2)o1)S(=O)(=O)c1ccccc1	?	?	?	?	-0.6%	/	/	/
Cc1cccc(N2CCN(C(=O)c3ccc4c(Cl)c5c(nc4c3)CCCC5)CC2)c1C	-0.6%	6.9%	-4.2%	0.6%	/	/	/	/
COc1ccc(-c2nc3nc(C)cc(N4CCN(c5cccc(C(F)(F)F)c5)CC4)n3n2)cc1	0.5%	-5.5%	3.9%	-6.4%	/	/	/	/
CCOc1ccc(-c2c[n+]3c(n2-c2ccccc2)CCCCC3)cc1	-0.1%	0.92µM*	?	29.3%	0.1%	0.7%	-16.0%	10.3µM*
C[C@]12C=CC(=O)C=C1CC[C@H]1[C@@H]3C[C@@H](O)[C@](O)(C(=O)CO)[C@@]3(C)C[C@H](O)[C@@]12F	-0.9%	0.411µM*	-15.0%	-24.4%	-1.2%	-1.1%	-5.2%	0.092µM*
COc1ccccc1OC(C)C(=O)Nc1nc(-c2ccc(S(=O)(=O)N3CCOCC3)cc2)cs1 (centres undefined)	0.3%	4.4%	?	-6.6%	0.1%	/	/	/
C[C@@H]1C[C@H]2[C@@H]3CCC4=CC(=O)C=C[C@]4(C)[C@@]3(F)C(O)C[C@]2(C)[C@@]1(O)C(=O)CO (some centres undefined)	/	0.0052µM*	-1.5%	/	/	0.3%	-3.4%	0.0065µM*
Cn1nc(CC(=O)NCc2ccc(C(F)(F)F)cc2)c2ccccc2c1=O	0.3%	?	-7.0%	9.9%	-0.1%	/	/	/
SMILES	Nrf2 activator	Nrf2 block	A549 tox-1	miR-21 reporter	B2AR arrestin	FLuc enzyme inh	A549 tox-2	ARE-Fluc inh
CCOc1ccccc1-c1nnc2n1N=C(c1ccc(OC)c(OC)c1)CS2	/	?	1.4%	/	/	/	/	/
Cn1c(-c2ccccc2)c[n+]2c1-c1ccccc1C2	0.1%	?	7.1%	-0.9%	-1.1%	-10.0%	-8.9%	1.64µM*
Cc1ccc2c(c1)[nH]c1c(N3CCN(Cc4ccccc4)CC3)ncnc12	-1.6%	8.2µM*	?	29.9%	-0.2%	-29.1%	?	11.6µM*
COc1ccccc1NC(=O)c1oc2ccccc2c1NC(=O)c1cccc(OC)c1OC	6.4%	-2.6%	-1.5%	15.3%	/	/	/	/
COc1ncccc1C(=O)N1CCCC(N2CCN(c3cccc(Cl)c3)CC2)C1 (centres undefined)	1.6%	8.2µM*	3.8%	8.9%	0.5%	-1.3%	0.9%	?
Cc1c(P(=S)(c2ccccc2)c2ccccc2)[n+]2ccccc2n1Cc1ccccc1	/	-18.4%	3.0%	/	/	/	/	/
O=C(COc1ccc(S(=O)(=O)NC2CCCCC2)cc1)N1CCN(c2cccc(Cl)c2)CC1	0.8%	5.8µM*	?	?	-0.6%	-1.3%	-17.3%	9.2µM*

Screens as filed in PubChem BioAssay.
